# PubChem BioAssay (Tox21)
# Inconclusive results are not listed. A number with no mark means an inactive call. Active and inactive are the calls of the source. Calls follow the shape of the full dose curve.
# Experiment: qHTS assay to identify small molecule agonists of the hypoxia (HIF-1) signaling pathway - cell viability counter screen (AID 1224844); also: nearly all actives have a fitted effect of over 50% in size
# Conditions: HRE-bla ME-180 viability, CellTiter-Glo luminescence, 17 h; series mostly up to 76.8 µM; activity change, negative = cytotoxicity: at the top concentration
# Text: National Center for Advancing Translational Sciences [NCATS]
# NIH Chemical Genomics Center [NCGC]
# U.S. Environmental Protection Agency [EPA]
# National Institutes of Environmental Health Sciences [NIEHS]
# National Toxicology Program [NTP]
# U.S. Food and Drug Administration [FDA]
# Hypoxia-inducible factor-1 (HIF-1) is the major hypoxia-regulated transcription factor that controls cellular responses to low oxygen concentration. HIF-1 is composed of two subunits: hypoxia responsive HIF-1-alpha and constitutively expressed HIF-1-beta, which is also known as aryl hydrocarbon receptor nuclear translocator. During hypoxic conditions, HIF-1-alpha heterodimerizes with HIF-1-beta and translocates into the nucleus where the HIF-1 complex binds to the hypoxia-response element (HRE) and activates expression of target genes such as VEGF (vascular endothelial growth factor). The HIF-1 pathway is essential to normal growth and development, and is involved in the pathophysiology of cancer, inflammation, and ischemia.
# Using a beta-lactamase reporter-gene under control of the hypoxia response element, a cell-based assay [CellSensor(TM) HRE-bla ME-180 from Life Technologies, Carlsbad, CA] was used to measure hypoxia-induced signaling. Tox21 10K library compounds were measured for their ability to induce the reporter gene activity. The cytotoxicity of the Tox21 compound library against HRE-bla ME-180 cell line was tested in parallel by measuring cell viability using CellTiter-Glo assay (Promega, Madison, WI) in the same assay wells.
# Tox21 Assay Protocol Summary:
# HRE-bla ME-180 cells were dispensed at 2,000 cells per well in 6 uL of assay medium containing 0.5% dialyzed FBS into black wall/clear-bottom 1536-well plates using a Multidrop Combi (Thermo Scientific, Waltham, MA) dispenser. After the assay plates were incubated at 37C and 5% CO2 for 5 hrs, 23 nL of compounds dissolved in DMSO, positive controls or DMSO only was transferred to each well of the assay plate using a Pintool station (Kalypsys, San Diego, CA). The assay plates were incubated at 37C and 5% CO2 for 17 hrs. One uL of LiveBLAzerTM B/G FRET substrate (CCF4-AM) (Life Technologies) was added to each well using a Flying Reagent Dispenser (FRD, Aurora Discovery, San Diego, CA). After 2 hr incubation at room temperature, fluorescence intensity (405 nm excitation, 460 nm and 530 nm emissions) was measured using an Envision plate reader (PerkinElmer, Shelton, CT). For cytotoxicity, 4 ul/well of CellTiter-Glo reagent was added into the assay plates using an FRD. After 30 min incubation at room temperature, the luminescence intensity was measured using a ViewLux plate reader (PerkinElmer).
# % is scaled to controls: 0 for no effect and ±100 for the full control effect; potency is read from the fitted curve at half-maximal effect.
Compound,"activity change, negative = cytotoxicity",Potency
Cc1ncc(C[n+]2csc(CCO)c2C)c(N)n1,-0.741%,–
O=[N+]([O-])O[C@H]1CO[C@H]2[C@@H]1OC[C@H]2O[N+](=O)[O-],-1.23% [at 35.3 µM],–
C=CCOC(=O)C(C)(C)OC(=O)c1cc(-n2c(=O)cc(C(F)(F)F)n(C)c2=O)ccc1Cl,0.114%,–
Cc1cccc(C)c1NC1=NCCCS1,1.67% [at 35.3 µM],–
SCc1ccccc1,0.534%,–
Nc1ccccc1C(=O)OCC(O)CO (stereo not given),3.12% [at 35.3 µM],–
C=CCN1C[C@H](C)N([C@H](c2ccc(C(=O)N(CC)CC)cc2)c2cccc(OC)c2)C[C@H]1C,11.7% [at 35.3 µM],–
Cc1cnc(C2=NC(C)(C(C)C)C(=O)N2)c(C(=O)O)c1 (stereo not given),-5.15%,–
CC(C)(C)c1ccc(CCOc2ncnc3ccccc23)cc1,5.5%,–
O=C(NC(=O)c1cc(F)c(F)cc1Cl)Nc1cc(F)ccc1N1CCC(C(=O)O)CC1,3.26% [at 35.3 µM],–
CCCCC(CC)COC(=O)c1c(Br)c(Br)c(Br)c(Br)c1C(=O)OCC(CC)CCCC (stereo not given),-9.74% [at 35.3 µM],–
CC(=O)NNc1ccccc1,-5.74%,–
CCOC(=O)c1cn2nc(OP(=S)(OCC)OCC)cc2nc1C,-0.392%,–
CC(C)c1ccc(OP(=O)(Oc2ccc(C(C)C)cc2)Oc2ccc(C(C)C)cc2)cc1,-29.1%,–
CCOP(=O)(SC(C)CC)N1CCSC1=O (stereo not given),1.45%,–
O=[N+]([O-])c1cc(Cl)c(Cl)cc1Cl,-9.97%,–
COC1=CC(=O)O[C@@H](/C=C/c2ccc3c(c2)OCO3)C1,-4.37%,–
CN[C@@H](C)[C@H](O)c1ccccc1,8.05% [at 35.3 µM],–
C#C[C@]1(O)CC[C@H]2[C@@H]3CCC4=CC(=O)CCC4=C3C=C[C@@]21CC,6.63% [at 35.3 µM],–
O=C(Cl)OCCOCCOC(=O)Cl,14.4%,–

Compound,"activity change, negative = cytotoxicity",Potency
O=C(CCl)CCl,–,21.9 µM (active)
CC(C)C1(C)N=C(c2ncccc2C(=O)O)NC1=O (stereo not given),8.34%,–
Oc1cccc(Cl)c1,-4.09%,–
CCCCOC(=O)CCC(=O)OCCCC,12.7%,–
Cc1ccccc1,6.08%,–
Cc1nnc(-c2ccccc2)c(=O)n1N,6.33%,–
CNC(=O)Oc1cccc(N=CN(C)C)c1,12.8%,–
CCC1(C2=NCCN2)Cc2ccccc2O1 (stereo not given),-0.801% [at 35.3 µM],–
O=C(O)C(F)(F)C(F)(F)C(F)(F)C(F)(F)C(F)(F)C(F)(F)C(F)(F)C(F)(F)F,–,8.71 µM (active)
CCOP(=S)(OCC)SCSc1cc(Cl)ccc1Cl,1.39%,–
COc1ccc(C(O)(c2cncnc2)C2CC2)cc1 (stereo not given),9.66%,–
CC(C)(C#N)C(C)(C)C#N,0.623%,–
C[Si](Cn1cncn1)(c1ccc(F)cc1)c1ccc(F)cc1,–,inactive
COCc1cnc(C2=NC(C)(C(C)C)C(=O)N2)c(C(=O)O)c1 (stereo not given),-0.738%,–
CCCN(CCOc1c(Cl)cc(Cl)cc1Cl)C(=O)n1ccnc1,–,inactive
CCCCC1C(=O)NC(=O)N(C2CCCCC2)C1=O (stereo not given),-2.42% [at 35.3 µM],–
N#CC(C#N)=Cc1ccc(O)c(O)c1,-3.56% [at 35.3 µM],–
Clc1ccccc1,-12.2%,–
CCCC[N+](CCCC)(CCCC)CCCC,8.86%,–
NP(N)(=O)NC(=O)c1ccc(F)cc1,-3.7% [at 35.3 µM],–
